Records with an inconclusive call do not appear. The source made the active and inactive calls. Calls follow the shape of the dose curve; as a rule, active = well fitted inhibition curve with a large enough effect in the signal ratio in the repeat runs (not every such curve was filed as active); inconclusive = weak or mixed curves, or effect the other way; inactive = no such curve, though single readings can be large or run the other way; the % refers to the signal ratio.
biological target: Vitamin D3 receptor (Homo sapiens) (UniProt P11473); assay: qHTS assay to identify small molecule antagonists of the vitamin D receptor (VDR) signaling pathway (AID 743223); settings: VDR-UAS-bla HEK293T, beta-lactamase FRET ratio, 16 h; series mostly up to 61 µM; activity change, negative = inhibition: at the top concentration
Description: U.S. Tox21 Program National Center for Advancing Translational Sciences [NCATS] NIH Chemical Genomics Center [NCGC] U.S. Environmental Protection Agency [EPA] National Institutes of Environmental Health Sciences [NIEHS] National Toxicology Program [NTP] U.S. Food and Drug Administration [FDA] Tox21 Assay Overview: The vitamin D receptor (VDR), a member of nuclear hormone receptor superfamily, plays a critical role in calcium homeostasis and bone metabolism. It is also involved in cell differentiation and growth, and thrombogenicity.
Tox21 Assay Protocol Summary: VDR-bla cells were dispensed at 2,000 cells/5 uL of assay medium per well into black wall/clear-bottom 1536-well plates using a Multidrop Combi (Thermo Fisher Scientific, Waltham, MA) dispenser. After the assay plates were incubated at a 37C and 5% CO2 for 4 h, 23 nL of compounds dissolved in DMSO, positive controls or DMSO only was transferred to the assay plate by a Pintool station (Kalypsys, San Diego, CA), followed by addition of 1 uL of 1alpha, 25-Dihydroxy Vitamin D3 (3 nM, final concentration in the wells) using a Bioraptr Flying Reagent Dispenser (FRD) workstation (Beckman Coulter, Indianapolis, IN). The plates were incubated at 37C and 5% CO2 for 16 h, and then 1 uL of LiveBLAzerTM B/G FRET substrate was added using a Bioraptr FRD. The plates were incubated at room temperature for 2 h and fluorescence intensity was measured by an Envision plate reader (PerkinElmer, Shelton, CT).
% is scaled to controls: 0 for no effect and ±100 for the full control effect.

Sequence of Vitamin D3 receptor (Homo sapiens) (P11473 whole entry, looked up): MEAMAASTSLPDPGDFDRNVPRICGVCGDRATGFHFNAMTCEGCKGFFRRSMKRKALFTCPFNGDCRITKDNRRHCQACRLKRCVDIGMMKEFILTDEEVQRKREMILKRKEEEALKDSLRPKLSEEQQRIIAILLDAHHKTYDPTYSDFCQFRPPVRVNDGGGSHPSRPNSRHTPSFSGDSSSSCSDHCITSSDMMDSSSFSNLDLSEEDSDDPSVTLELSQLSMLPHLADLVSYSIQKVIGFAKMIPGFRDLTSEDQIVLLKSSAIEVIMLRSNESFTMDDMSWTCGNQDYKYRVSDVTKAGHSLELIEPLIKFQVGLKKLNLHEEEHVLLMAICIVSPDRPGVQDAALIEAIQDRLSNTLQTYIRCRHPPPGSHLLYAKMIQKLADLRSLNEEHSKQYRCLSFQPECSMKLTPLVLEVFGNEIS

Compound | activity change, negative = inhibition
O=C1c2ccccc2C(=O)c2cc(S(=O)(=O)O)ccc21 | 8.2% [at 78.8 µM] (inactive)
c1ccc2nccnc2c1 | -5.84% [at 78.8 µM] (inactive)
Cc1ccccc1OCC(O)CO (stereo not given) | 2.07% (inactive)
COc1ccc(S(=O)(=O)N2c3ccc(Cl)cc3[C@@](O)(c3ccccc3Cl)[C@H]2C(=O)N2CCC[C@@H]2C(N)=O)cc1OC | 9.03% (inactive)
CCNC(=O)C1CC(C)CCC1C(C)C (stereo not given) | -0.569% (inactive)
C=C1CC/C=C(\C)CC[C@@H]2[C@@H]1CC2(C)C | -0.147% (inactive)
C=C(C)C(=O)OCCN(CC)CC | 8.78% (inactive)
COc1cc(NS(=O)(=O)c2ccc(N)cc2)nc(OC)n1 | -4.69% (inactive)
O=C(Nc1ccc(Cl)c(Cl)c1)C1CC1 | 10.4% (inactive)
C[C@H](N)[C@H](O)c1cccc(O)c1 | -3.6% (inactive)
O=C(OCc1ccccc1)C(=O)OCc1ccccc1 | -1.49% (inactive)
COc1cc2c(cc1OC)C(=O)CC2 | -1.1% (inactive)
O=S(=O)(O)CCN1CCN(CCO)CC1 | 12.6% (inactive)
NNc1nnc(NN)c2ccccc12 | 0.139% (inactive)
CN1CCN(CC(=O)N2c3ccccc3C(=O)Nc3cccnc32)CC1 | -1.37% [at 6.95 µM] (inactive)
O=P(O)(O)OP(=O)(O)O | 8.32% (inactive)
CCC(C)NC(N)=O (stereo not given) | -7.52% (inactive)
COC(=O)[C@@H]1[C@H]2C[C@H]3c4[nH]c5ccccc5c4CCN3C[C@@H]2CC[C@@H]1O | 4.12% (inactive)
CC(=O)/C=C/C1C(C)=CCC(C)C1(C)C (stereo not given) | 4.02% (inactive)
Oc1ccccc1-c1nnco1 | 16.7% (inactive)

Compound | activity change, negative = inhibition
OC[C@H](Cc1cccc(O)c1)[C@H](CO)Cc1cccc(O)c1 | -5.74% [at 78.8 µM] (inactive)
O=C(NCCN1CCOCC1)c1ccc(Cl)cc1 | 7.78% (inactive)
N#Cc1ccc(C(=O)O)cc1 | -8.05% (inactive)
CCC(C)(CCC(C)C)C(=O)O (stereo not given) | -8.86% (inactive)
Oc1cn2c(n1)Nc1ccc(Cl)c(Cl)c1C2 | 4.76% [at 28.5 µM] (inactive)
CCCCC(CC)COCCO (stereo not given) | -1.52% (inactive)
CC/C=C\CC1=C(C)CCC1=O | -1.31% (inactive)
N[C@@H](CCC(=O)N[C@@H](CS)C(=O)NCC(=O)O)C(=O)O | 1.09% [at 28.5 µM] (inactive)
O=C(O)C(=O)Cc1ccccc1 | 17.5% (inactive)
CCOC(=O)c1ncn2c1CN(C)C(=O)c1cc(F)ccc1-2 | 2.65% (inactive)
CC(=O)c1sc(C)nc1C | 2.61% (inactive)
CC(C)(C)NC(N)=O | -24.6% (inactive)
C=CCCCCCCCCCCCC | 2.94% (inactive)
O=C(CCNNC(=O)c1ccncc1)NCc1ccccc1 | 2.11% (inactive)
CC(=O)NCCCCCC(=O)O | 6.18% (inactive)
C[C@@H](Oc1ccc(CNC(=O)c2cccnc2Oc2ccc3c(c2)OCO3)c(F)c1)C(=O)O | -0.689% (inactive)
CCOC(=O)/C=C/c1ccccc1 | -8.96% (inactive)
Cc1cc2cc3c(C)cc(=O)oc3c(C)c2o1 | 1.34% (inactive)
CCCOC(=O)C(C)O (stereo not given) | -3.07% [at 78.8 µM] (inactive)
Cc1cccc(C)c1NC(=O)c1ccccc1C(=O)O | 1.6% (inactive)

Reference: PubChem BioAssay (Tox21)
